# From PubChem BioAssay (NCI)
# The panel holds about 79,000 compounds, 15% with a hit somewhere; the sample as a whole holds those more often. Unmarked numbers belong to inactive results. Calls of active or inactive are those of the source. Rule as the data show it: active = growth inhibition above about 70%; inactive = the rest.
# Experiments:
# [1] = NCI Yeast Anticancer Drug Screen. Data for the wt1 strain (AID 149);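 also: 0% = growth of vehicle-treated wt1 cultures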; details: S. cerevisiae wt1 strain (SPY 50644) growth inhibition, active compounds read high
# Method in brief: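 Readout: yeast growth inhibition, normalised to vehicle controls, in the wt1 strain exposed to test compounds.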
# [2] = NCI Yeast Anticancer Drug Screen. Data for the rad50EPP+ strain (AID 151);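 also: 0% = growth of vehicle-treated control cultures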; details: S. cerevisiae rad50 mutant strain, active compounds read high
# Method in brief: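 Genetically defined yeast (rad50EPP+, DNA damage repair alteration) is grown with compound, and inhibition of growth is expressed relative to vehicle-treated controls.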
# [3] = NCI Yeast Anticancer Drug Screen. Data for the mgt1 strain (AID 153); details: S. cerevisiae mgt1 mutant growth inhibition, active compounds read high
# Method in brief: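 In the mgt1 strain, test compounds were added and growth inhibition was determined relative to vehicle-treated controls.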
# [4] = NCI Yeast Anticancer Drug Screen. Data for the rad50 strain (AID 155);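 also: 0% = growth of vehicle-only cultures of the same strain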; details: S. cerevisiae rad50 strain growth inhibition, active compounds read high
# Method in brief: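 Compounds were tested on a yeast strain with an engineered DNA damage repair alteration; the reported value is growth inhibition normalised to vehicle treatment.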
# [5] = NCI Yeast Anticancer Drug Screen. Data for the mec2-1 strain (AID 157); details: S. cerevisiae mec2-1 strain, active compounds read high
# Method in brief: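 Each compound was tested on mec2-1 yeast, a strain altered in DNA damage repair or cell cycle control. Growth inhibition is reported relative to vehicle.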
# [6] = NCI Yeast Anticancer Drug Screen. Data for the rad14 strain (AID 159);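 also: 0% = growth of vehicle-treated control cultures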; details: S. cerevisiae rad14 strain growth inhibition, active compounds read high
# Method in brief: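 Compound-treated yeast with a defined DNA-repair lesion; growth inhibition normalised to vehicle-treated cultures.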
# [7] = NCI Yeast Anticancer Drug Screen. Data for the sgs1 mgt1 strain (AID 161);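 also: 0% = growth of cultures given vehicle only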; details: S. cerevisiae sgs1 mgt1 strain, active compounds read high
# Method in brief: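 Inhibition of yeast growth, normalised to vehicle-treated controls, is reported for a strain bearing genetic alterations in DNA damage repair.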
# [8] = NCI Yeast Anticancer Drug Screen. Data for the CLN2oe strain (AID 163);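 also: 0% = growth of vehicle-only control cultures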; details: S. cerevisiae CLN2oe strain, active compounds read high
# Method in brief: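 First, the altered yeast strain was treated with each compound; second, its growth was measured; finally, inhibition was derived by comparison with vehicle controls.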
# [9] = NCI Yeast Anticancer Drug Screen. Data for the cln2 rad14 strain (AID 165);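 also: 0% = growth equal to vehicle treated cultures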; details: S. cerevisiae cln2 rad14 strain, active compounds read high
# Method in brief: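 Test compounds were added to cln2 rad14 yeast cultures; inhibition of growth was then determined by comparison with vehicle treatment.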
# [10] = NCI Yeast Anticancer Drug Screen. Data for the bub3 strain (AID 167); details: S. cerevisiae bub3 mutant strain, active compounds read high
# Method in brief: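 Growth of a checkpoint-deficient yeast mutant is measured after compound exposure. Values represent inhibition relative to vehicle.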
# [11] = NCI Yeast Anticancer Drug Screen. Data for the wt2 strain (AID 169);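 also: 0% = growth of vehicle-treated yeast cultures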; details: S. cerevisiae wt2 strain growth inhibition, active compounds read high
# Method in brief: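 The panel's yeast strains carry defined changes in DNA repair or cell cycle genes. Each strain is grown with compound, and growth loss is scored relative to vehicle.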
# [12] = NCI Yeast Anticancer Drug Screen. Data for the mlh1 strain (AID 171);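 also: 0% = growth of vehicle-treated control cultures of the same strain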; details: S. cerevisiae mlh1 strain growth inhibition, active compounds read high
# Method in brief: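 Inhibition values reflect reduced yeast growth in the presence of compound, referenced to vehicle controls, using a strain chosen for its alteration in DNA repair or cell cycle control.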
# [13] = NCI Yeast Anticancer Drug Screen. Data for the sgs1 strain (AID 173);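 also: 0% = growth of vehicle-only control cultures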; details: S. cerevisiae sgs1 mutant, active compounds read high
# Method in brief: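 Vehicle-treated cultures served as reference for growth inhibition of a yeast strain altered in DNA damage repair or cell cycle control after compound exposure.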
# [14] = NCI Yeast Anticancer Drug Screen. Data for the mlh1 rad18 strain (AID 175); details: S. cerevisiae mlh1 rad18 strain growth inhibition, active compounds read high
# Method in brief: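 Inhibition values reflect reduced growth of mutant yeast versus vehicle-treated controls following compound exposure; the mutations affect DNA damage repair.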
# [15] = NCI Yeast Anticancer Drug Screen. Data for the rad18 strain (AID 177); details: S. cerevisiae rad18 mutant growth inhibition, active compounds read high
# Method in brief: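 Steps: expose repair-mutant yeast to compound; measure growth; express as inhibition relative to vehicle control.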
# [16] = at 5.0 µM (retest, dose inferred, filed as 0.5)
# [17] = at 50.0 µM (retest, dose inferred, filed as 5.0)
smiles,measurement,setting,value
CC(C)OC(CCC#N)c1ccc(Cl)cc1 (stereo not drawn),growth inhibition,[1]; at 1.2 µM,-35%
same,growth inhibition,[1]; at 3.7 µM,-28%
same,growth inhibition,[1]; at 11.0 µM,-24%
same,growth inhibition,[1]; at 33.0 µM,-13%
same,growth inhibition,[1]; at 100.0 µM,4%
same,growth inhibition,[2]; at 1.2 µM,-6%
same,growth inhibition,[2]; at 3.7 µM,1%
same,growth inhibition,[2]; at 11.0 µM,2%
same,growth inhibition,[2]; at 33.0 µM,5%
same,growth inhibition,[2]; at 100.0 µM,20%
same,growth inhibition,[3]; at 1.2 µM,-46%
same,growth inhibition,[3]; at 3.7 µM,-44%
same,growth inhibition,[3]; at 11.0 µM,-41%
same,growth inhibition,[3]; at 33.0 µM,-17%
same,growth inhibition,[3]; at 100.0 µM,7%
same,growth inhibition,[4]; at 1.2 µM,-22%
same,growth inhibition,[4]; at 3.7 µM,-25%
same,growth inhibition,[4]; [16],62%
same,growth inhibition,[4]; at 11.0 µM,-26%
same,growth inhibition,[4]; at 33.0 µM,-6%
same,growth inhibition,[4]; [17],99% (active)
same,growth inhibition,[4]; at 50.0 µM,3.4%
same,growth inhibition,[4]; at 100.0 µM,24%
same,growth inhibition,[5]; at 1.2 µM,-29%
same,growth inhibition,[5]; at 3.7 µM,-28%
same,growth inhibition,[5]; [16],55%
same,growth inhibition,[5]; at 11.0 µM,-18%
same,growth inhibition,[5]; at 33.0 µM,-2%
same,growth inhibition,[5]; [17],99% (active)
same,growth inhibition,[5]; at 50.0 µM,7.95%
same,growth inhibition,[5]; at 100.0 µM,7%
same,growth inhibition,[6]; at 1.2 µM,-22%
same,growth inhibition,[6]; at 3.7 µM,-26%
same,growth inhibition,[6]; at 11.0 µM,-12%
same,growth inhibition,[6]; at 33.0 µM,-6%
same,growth inhibition,[6]; at 100.0 µM,1%
same,growth inhibition,[7]; [16],2%
same,growth inhibition,[7]; [17],-4%
same,growth inhibition,[7]; at 50.0 µM,56%
same,growth inhibition,[8]; at 1.2 µM,11%
same,growth inhibition,[8]; at 3.7 µM,-6%
same,growth inhibition,[8]; at 11.0 µM,14%
same,growth inhibition,[8]; at 33.0 µM,15%
same,growth inhibition,[8]; at 100.0 µM,11%
same,growth inhibition,[9]; [16],48%
same,growth inhibition,[9]; [17],46%
same,growth inhibition,[9]; at 50.0 µM,6.8%
same,growth inhibition,[10]; at 1.2 µM,-18%
same,growth inhibition,[10]; at 3.7 µM,-12%
same,growth inhibition,[10]; [16],44%
same,growth inhibition,[10]; at 11.0 µM,-19%
same,growth inhibition,[10]; at 33.0 µM,5%
same,growth inhibition,[10]; [17],45%
same,growth inhibition,[10]; at 50.0 µM,-1.8%
same,growth inhibition,[10]; at 100.0 µM,4%
same,growth inhibition,[11]; at 1.2 µM,-19%
same,growth inhibition,[11]; at 3.7 µM,-21%
same,growth inhibition,[11]; at 11.0 µM,-17%
same,growth inhibition,[11]; at 33.0 µM,-12%
same,growth inhibition,[11]; at 100.0 µM,12%
same,growth inhibition,[12]; at 1.2 µM,-23%
same,growth inhibition,[12]; at 3.7 µM,-15%
same,growth inhibition,[12]; at 11.0 µM,-16%
same,growth inhibition,[12]; at 33.0 µM,6%
same,growth inhibition,[12]; at 100.0 µM,11%
same,growth inhibition,[13]; at 1.2 µM,-20%
same,growth inhibition,[13]; at 3.7 µM,-11%
same,growth inhibition,[13]; at 11.0 µM,-8%
same,growth inhibition,[13]; at 33.0 µM,17%
same,growth inhibition,[13]; at 100.0 µM,40%
same,growth inhibition,[14]; [16],42%
same,growth inhibition,[14]; [17],100% (active)
same,growth inhibition,[14]; at 50.0 µM,19.9%
same,growth inhibition,[15]; at 1.2 µM,-29%
same,growth inhibition,[15]; at 3.7 µM,-32%
same,growth inhibition,[15]; at 11.0 µM,-24%
same,growth inhibition,[15]; at 33.0 µM,-16%
same,growth inhibition,[15]; at 100.0 µM,0%
